Several values for one entry are separate records, joined by “and”; a condition that tells them apart may be missing. Identical values can stand only once. In all, about 5,500 compounds went through this assay and about 2,000 (36%) were called active. About 18% were inconclusive and are not listed. No stated cut-off is given here; in the data, active means normalized growth mostly below about 0.91 (no sharp cut-off); inconclusive means no clear call, values can overlap the other calls; inactive means mostly above about 0.92. The list shows a part of the results.
Experiment: chemical genetic growth profiling, strain panel (AID 1159580);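 further: tested at 20 µM; growth read once vehicle control cultures reached saturation at 30 °C; 1 = growth at the plate median or of vehicle wells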
Settings: S. cerevisiae deletion strains, growth OD

Measured: normalized growth

CC[C@@H]1[C@@H](O)N2C3C[C@H]1C1C(O)[C@]4(C[C@@H]12)c1ccccc1N(C)[C@@H]34 (some centres not stated)
inactive: locus YAL013W, strain DEP1, stronger effect = lower value 0.992 | locus YAL021C, strain ccr4, stronger effect = lower value 1.01 | locus YAL026C, strain drs2, stronger effect = lower value 1.04 | locus YAL030W, strain snc1, stronger effect = lower value 1.05 | locus YBL061C, strain skt5, stronger effect = lower value 1.04 | locus YBR009C, strain hhf1, stronger effect = lower value 1.02 | locus YBR021W, strain FUR4, stronger effect = lower value 0.989 | locus YBR023C, strain chs3, stronger effect = lower value 1.05 | locus YBR171W, strain sec66, stronger effect = lower value 1.07 | locus YBR229C, strain ROT2, stronger effect = lower value 0.991 | locus YBR231C, strain swc5, stronger effect = lower value 0.999 | locus YBR279W, strain paf1, stronger effect = lower value 1.04 | locus YCL011C, strain gbp2, stronger effect = lower value 1.02 | locus YCL016C, strain dcc1, stronger effect = lower value 1.02 | locus YCL029C, strain bik1, stronger effect = lower value 0.956 | locus YCL061C, strain MRC1, stronger effect = lower value 1.04 | locus YCL069W, strain vba3, stronger effect = lower value 1.04 | locus YCR088W, strain abp1, stronger effect = lower value 1.04 | locus YDL005C, strain med2, stronger effect = lower value 1.05 | locus YDL035C, strain GPR1, stronger effect = lower value 1.01 | locus YDL040C, strain nat1, stronger effect = lower value 1.03 | locus YDL074C, strain BRE1, stronger effect = lower value 0.972 | locus YDL101C, strain DUN1, stronger effect = lower value 0.984 | locus YDL134C, strain PPH21, stronger effect = lower value 0.986 | locus YDL185W, strain tfp1, stronger effect = lower value 0.963 | locus YDL192W, strain arf1, stronger effect = lower value 0.984 | locus YDR001C, strain nth1, stronger effect = lower value 1.02 | locus YDR069C, strain doa4, stronger effect = lower value 1.04 | locus YDR101C, strain arx1, stronger effect = lower value 0.981 | locus YDR137W, strain rgp1, stronger effect = lower value 1.04 | locus YDR150W, strain NUM1, stronger effect = lower value 1 | locus YDR159W, strain sac3, stronger effect = lower value 0.974 | locus YDR162C, strain NBP2, stronger effect = lower value 0.998 | locus YDR195W, strain ref2 1.03 | locus YDR297W, strain sur2, stronger effect = lower value 1.03 | locus YDR318W, strain mcm21, stronger effect = lower value 0.972 | locus YDR334W, strain swr1, stronger effect = lower value 1.03 | locus YDR335W, strain msn5, stronger effect = lower value 1.03 | locus YDR388W, stronger effect = lower value 0.978 | locus YDR392W, strain spt3, stronger effect = lower value 0.93 | locus YDR502C, strain sam2, stronger effect = lower value 1 | locus YEL003W, strain gim4, stronger effect = lower value 1.03 | locus YEL037C, strain rad23, stronger effect = lower value 1.02 | locus YEL061C, strain CIN8 (second series), stronger effect = lower value 1.04 | locus YEL061C, strain CIN8, stronger effect = lower value 0.995 | locus YER015W, strain faa2, stronger effect = lower value 1.02 | locus YER016W, strain bim1, stronger effect = lower value 1.01 | locus YER110C, stronger effect = lower value 0.977 | locus YER111C, strain swi4, stronger effect = lower value 1.06 | locus YER155C, strain BEM2 (second series), stronger effect = lower value 0.983 | locus YER155C, strain BEM2, stronger effect = lower value 0.991 | locus YER167W, strain BCK2, stronger effect = lower value 0.989 | locus YFR010W, strain ubp6, stronger effect = lower value 1.02 | locus YGL078C, strain dbp3, stronger effect = lower value 0.978 | locus YGL086W, strain mad1, stronger effect = lower value 0.992 | locus YGL167C, strain pmr1, stronger effect = lower value 1.03 | locus YGL173C, strain kem1, stronger effect = lower value 1.02 | locus YGL227W, strain vid30, stronger effect = lower value 1.05 | locus YGL240W, strain doc1, stronger effect = lower value 0.979 | locus YGL248W, strain PDE1, stronger effect = lower value 0.991 | locus YGL253W, strain hxk2, stronger effect = lower value 1.04 | locus YGR078C, strain PAC10, stronger effect = lower value 0.984 | locus YGR135W, strain pre9, stronger effect = lower value 0.96 | locus YGR229C, strain SMI1, stronger effect = lower value 1 | locus YGR252W, strain gcn5, stronger effect = lower value 1 | locus YHR013C, strain ard1, stronger effect = lower value 1.03 | locus YHR027C, strain rpn1, stronger effect = lower value 1.02 | locus YHR030C, strain SLT2, stronger effect = lower value 0.993 and 0.984 | locus YHR079C, strain IRE1 (second series), stronger effect = lower value 0.965 | locus YHR079C, strain IRE1, stronger effect = lower value 0.981 | locus YHR094C, strain hxt1, stronger effect = lower value 0.983 | locus YHR129C, strain ARP1, stronger effect = lower value 0.982 | locus YHR142W, strain chs7, stronger effect = lower value 1.1 | locus YHR200W, strain rpn10, stronger effect = lower value 0.981 | locus YIL066C, strain RNR3, stronger effect = lower value 0.993 | locus YIL073C, strain SPO22, stronger effect = lower value 0.997 | locus YIL125W, strain kgd1, stronger effect = lower value 0.981 | locus YIR030C, strain dcg1, stronger effect = lower value 0.984 | locus YJL092W, strain hpr5, stronger effect = lower value 1.04 | locus YJL095W, strain BCK1 (second series), stronger effect = lower value 1.01 | locus YJL095W, strain BCK1, stronger effect = lower value 0.966 and 1.01 | locus YJL115W, strain asf1, stronger effect = lower value 1.07 | locus YJL129C, strain trk1, stronger effect = lower value 1.06 | locus YJL134W, strain LCB3, stronger effect = lower value 0.993 | locus YJL154C, strain vps35, stronger effect = lower value 1.03 | locus YJL164C, strain tpk1, stronger effect = lower value 1.04 | locus YJL166W, strain qcr8, stronger effect = lower value 1.04 | locus YJL168C, strain set2, stronger effect = lower value 0.97 | locus YJL187C, strain SWE1 (second series), stronger effect = lower value 0.979 | locus YJL187C, strain SWE1, stronger effect = lower value 1.02 | locus YJR043C, strain POL32, stronger effect = lower value 0.973 | locus YJR066W, strain TOR1, stronger effect = lower value 0.926
